Out of some 16,000 compounds screened, about 4,000 (25%) were called active. Not shown: some 26% with an inconclusive outcome. Calls come from the whole dose curve; as a rule, active = well fitted curve in the direction sought with a large enough effect; inconclusive = small, poorly fitted or top-dose-only effect, or effect the other way; inactive = no such curve, though single readings can be large or run the other way. Only a sample is shown. Square brackets hold non-standard residues; d marks the D form. Peptide text beside a SMILES is read from it.
molecular target: Cytochrome P450 2C9 (Homo sapiens) (UniProt P11712); assay: Cytochrome panel assay with activity outcomes; details: recombinant CYP, pro-luciferin dealkylation, luminescence, p450-cyp2c9; series mostly up to 57.1 µM; activity, negative = inhibition: at the top concentration
Sequence (P11712 whole entry, looked up): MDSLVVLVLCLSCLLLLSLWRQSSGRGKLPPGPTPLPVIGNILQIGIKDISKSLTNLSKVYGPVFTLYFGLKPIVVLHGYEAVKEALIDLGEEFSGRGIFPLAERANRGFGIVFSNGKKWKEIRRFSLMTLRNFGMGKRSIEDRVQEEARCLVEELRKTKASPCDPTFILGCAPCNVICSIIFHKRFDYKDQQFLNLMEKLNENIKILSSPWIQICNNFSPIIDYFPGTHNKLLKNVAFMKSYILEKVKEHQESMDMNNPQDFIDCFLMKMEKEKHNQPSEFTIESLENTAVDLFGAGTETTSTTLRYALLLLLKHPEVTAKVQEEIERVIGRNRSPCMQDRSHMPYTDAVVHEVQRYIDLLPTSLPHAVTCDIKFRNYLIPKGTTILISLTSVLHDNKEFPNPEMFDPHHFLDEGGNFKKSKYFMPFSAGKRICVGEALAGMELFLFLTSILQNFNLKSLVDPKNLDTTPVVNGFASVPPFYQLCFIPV
% is set by controls: 0 for no effect and ±100 for the full control effect.

activity, negative = inhibition, inactive:
FC(F)(F)c1ccccc1-c1nc(NC2CCNCC2)c2ccccc2n1 14.5% [at 2.29 µM]
c1ccc(-c2ccc(N3CC[C@@]4(CCCNC4)C3)cc2)cc1 -3.55%
Cc1cc(N(CN2CCCC2=O)C(=O)c2ccc(F)cc2)no1 20.9%
Cc1noc(C)c1-c1nccc(N(C)Cc2ccco2)n1 10.6% [at 2.29 µM]
COc1ccc(C2/C(=C(/O)c3ccccc3)C(=O)C(=O)N2CC(C)O)c(OC)c1 (stereo not given) -19.1%
N[C@@](CCc1ccccc1)(C(=O)O)c1ccccc1 -3.36% [at 11.4 µM]
c1ccc(CCN2CCN=C2Cc2ccccc2)cc1 -8.28% [at 11.4 µM]
Cc1cccc(CNc2cc(-c3c(C)noc3C)ncn2)c1 -2.84% [at 2.29 µM]
C/C(CCC(=O)OC[C@@H]1O[C@H](C#Cc2ccccc2)C=C[C@@H]1Oc1ccc(C)cc1)=N/OC[C@@H](C)[C@H](OCc1ccccc1)C(C)C 12.5% [at 11.4 µM]
C#CCCCO/N=C1/C[C@@H](O)[C@@H](O)[C@@H]2[C@H]3C(=O)N(c4ccc(F)cc4F)C(=O)[C@@H]3CC[C@@H]12 7.37% [at 11.4 µM]
CC(C)CO/N=C1/C[C@@H](O)[C@@H](O)[C@@H]2[C@@H]3C(=O)N([C@@H](C)c4ccccc4)C(=O)[C@H]3CC[C@H]12 -8.59% [at 11.4 µM]
CCOc1ccc(-c2nnn(CC(=O)Nc3cc(OC)ccc3OC)n2)cc1OCC -21.2%
CC(=O)N1CCC2(CC1)CN(Cc1ccccc1)C2 17.2%
COc1ccccc1CN1CCCC2(CCN(C(=O)c3c(C)noc3C)CC2)C1 4.46%
OCCNc1ncnc2nc[nH]c12 -11.4% [at 11.4 µM]
CN(C)Cc1c[nH]c2nc[nH]c(=O)c12 4.29% [at 11.4 µM]
O=S(=O)(c1ccccc1)N1CCC2(CCN(Cc3nccs3)CC2)CC1 -24.4%
O=C1C(=O)N(Cc2ccc(Cl)c(Cl)c2)c2ccccc21 1%
NC(=O)c1ccc(N2CCCCC2)c(N2C(=O)C3CC=CCC3C2=O)c1 (stereo not given) -18.8%
CCCCCCCCOC1OC(CO)C(O)C(O)C1NC(C)=O (stereo not given) 11.5%
CC(C)CN1CCC2(CC1)CCN(C(=O)c1ccncc1)CC2 4.6%
Oc1ccccc1-c1nnc(-c2ccc(C(F)(F)F)cc2)o1 -14.7%
COc1cccc(C2=NOC(C(=O)NCc3ccccc3)C2)c1 (stereo not given) 15.8%
CC(=O)Nc1ccc(S(=O)(=O)NCCc2ccc(F)cc2)cc1 -20.9%
CC(=O)NN1C(=O)c2ccc(Oc3ccc([N+](=O)[O-])cc3)cc2C1=O -23.4%
O=C(c1cccc(F)c1)N1CCC2(CC1)CCN(c1cccc(-c3ccccc3)c1)CC2 -3.94%
Cc1ccc(-n2c(C)nnc2SCC(=O)N2CCc3ccccc3C2)cc1C 11.9%
Cc1cccc(CNc2nc(-c3ccoc3)nc3ccccc23)c1 -6.69% [at 2.29 µM]
NCC(=O)N[C@H](CO)C(=O)O (H-Gly-[dS]-OH) 12.1% [at 11.4 µM]
COc1ccccc1NC(=O)CCN1C(=O)C2CC=C(Cl)CC2C1=O (stereo not given) 19.4%
CC(C)OC(=O)c1cc2c(OC[C@@H](O)CNC(C)(C)C)cccc2[nH]1 -2.97%
CCn1c(O)c(/C=N/N=C2CCCC2)c2ccc(C3=NNC(=O)CC3)cc21 2.05%
CO/N=C(\C(=O)N[C@@H]1C(=O)N2C(C(=O)[O-])=C(C[N+]3(C)CCCC3)CS[C@@H]12)c1csc(N)n1 -12.8% [at 25.6 µM]
CCn1c2ccccc2c2nnc(NCCCO)nc21 5.48% [at 11.4 µM]
NC(=O)CNCCC(c1ccccc1)c1ccccc1 14.6%
O=C1NC(=O)C(c2ccccc2[N+](=O)[O-])=C1Nc1ccc(O)c(Cl)c1 -11.5%
CC(=O)NC(NC(C)=O)c1ccc(Br)cc1 -4.71%
CC(=O)NNc1cccc(Cl)n1 -15.4%
CC(=O)[C@@]1(O)Cc2c(O)c3c(c(O)c2[C@H](O[C@H]2C[C@H](N)[C@H](O)[C@H](C)O2)C1)C(=O)c1ccccc1C3=O -4.2%
O=C(CCNC(=O)c1ccccc1)OCN1C(=O)c2ccccc2C1=O -12.5%
CC(=O)OC[C@H]1O[C@@H](O/N=C(\C)CCN2CCCCc3nc(C)c(C)cc32)[C@H](OC(C)=O)[C@@H](OC(C)=O)[C@H]1OC(C)=O 23.5% [at 11.4 µM]
Cc1ccc(C(c2nnnn2C2CCCC2)N2CCN3CCCC3C2)cc1 (stereo not given) -15.1%
COc1ccc(C(=O)N2CCC3(CCN(Cc4ccccc4OC)CC3)CC2)cc1 11.6%
Cc1c(NC(=O)C23CC4CC(CC(C)(C4)C2)C3)c(=O)n(-c2ccccc2)n1C -19.7%
CC(=O)OC[C@@H]1O[C@@H](O/N=C2/C[C@@H](O)[C@@H](O)[C@@H]3[C@@H]4C(=O)N(C5CCCCC5)C(=O)[C@H]4CC[C@H]23)[C@H](OC(C)=O)[C@H](OC(C)=O)[C@@H]1OC(C)=O 9.42% [at 11.4 µM]
Cc1nnc(NS(=O)(=O)c2ccc(N)cc2)s1 -21.3% [at 25.6 µM]
O=C(O)c1ccc(CNCc2ccccc2)cc1 10.3% [at 11.4 µM]
COc1ccc(COC(=O)N/N=C2/C[C@@H](O)[C@@H](O)[C@@H]3[C@@H]4C(=O)N(c5cccc(Oc6ccccc6)c5)C(=O)[C@H]4CC[C@H]23)cc1 -15.2% [at 11.4 µM]
C[C@](O)(c1ccccc1)c1nccc2ccccc12 -17.3% [at 11.4 µM]
O=C(O)c1nn(-c2ccccc2-c2n[nH]c(=O)[nH]c2=O)c(=O)[nH]c1=O -7.45% [at 11.4 µM]
CN(C)C(=O)c1ccc(-c2nc(N(C)Cc3ccco3)c3ccccc3n2)cc1 5.2% [at 2.29 µM]
COc1ccccc1NC(=O)N1CCC(c2nnc(SCC(N)=O)n2C)CC1 8.31%
C#CCCCO/N=C1/C[C@@H](O)[C@@H](O)[C@@H]2[C@@H]3C(=O)N(CC)C(=O)[C@H]3CC[C@H]12 3.17% [at 11.4 µM]
CSc1nc(O)c(Cc2ccccc2)c(=O)[nH]1 -25.9%
O=C(O)CN(CCN(CC(=O)O)CC(=O)O)CC(=O)O.[Mn] -0.525% [at 11.4 µM]
FC(F)(F)c1ccccc1-c1nc(NCCN2CCOCC2)c2ccccc2n1 12.6% [at 2.29 µM]

AC50, active:
COc1cccc(-c2nnc3sc(-c4ccc(C)cc4)nn23)c1 10 µM
Cc1cc(C)n(Cc2ccc(NC(=O)c3ccc(COc4ccccc4Br)cc3)cc2)n1 1.12 µM
COCC(=O)N1CCC2(CCCN(c3cccc(-c4ccccc4)c3)C2)CC1 25.1 µM
Cc1noc(C)c1C(=O)OCC(=O)NC(c1ccccc1)c1ccccc1 11.2 µM
COC(=O)[C@@]1(Cc2ccc(F)cc2)[C@H]2c3cc(C(=O)N4CCCC4)n(Cc4ccc(S(C)(=O)=O)cc4)c3C[C@H]2CN1C(=O)c1ccccc1 25.1 µM
C/C(=N\N1CCN(C2c3ccccc3-c3ccccc32)CC1)c1ccncc1 2.24 µM
Cc1nc(Cl)c(C#N)cc1-c1ccccc1 10 µM
COc1ccccc1CCn1c(=O)c(CCc2ccccc2)nc2cncnc21 7.94 µM
CCOC(=O)c1cccc2c1-c1ccccc1/C2=N/O 8.91 µM
Cc1nn(-c2ccccc2)c2c1C(=O)N(Cc1ccccc1)C(=O)C(C)(C)C2 17.8 µM
Cc1ccc(NC(=O)C2(NC(=O)c3cccc(N4C(=O)CSC4c4ccccc4)c3)CCCCC2)cc1 (stereo not given) 1.41 µM
Cc1nn(Cc2c(F)c(F)c(F)c(F)c2F)c(C)c1NC(=O)c1c(-c2ccccc2)nn(-c2ccccc2)c1C 7.08 µM
Fc1ccc2c(c1)C(c1ccncc1)=NNC(c1ccc(Cl)cc1)=N2 0.282 µM
O=c1c(-c2cccs2)nc2cnc(Oc3ccccc3)nc2n1C1CC1 3.16 µM
Cc1ccc(/C=N/n2c(-c3cccs3)n[nH]c2=S)cc1 1.58 µM
O=C(c1cccc(F)c1)N1CCC2(CC1)CCN(c1ncccn1)CC2 12.6 µM
CCOc1ccc(C(=O)Nc2cccc(-c3cc4ccccc4oc3=O)c2)cc1[N+](=O)[O-] 1.41 µM
CS(=O)(=O)c1ccc(-c2cc(Br)sc2-c2ccc(F)cc2)cc1 0.794 µM
O=S(=O)(Cc1cc(Oc2ccccc2)nc(-c2ccccc2)n1)c1ccccc1 0.891 µM
COC(=O)[C@@]1(Cc2ccccc2)[C@H]2c3cc(C(=O)N4CCCC4)n(Cc4ccc(C)o4)c3C[C@H]2CN1C(=O)c1ccccc1 1 µM
CC(=O)NCCC(=O)Nc1sc2c(c1-c1nc3ccccc3[nH]1)CCCC2 11.2 µM
CC1=CC(=C2C(=O)c3ccccc3C2=O)C=C(C)O1 2.51 µM
Cc1noc2ncnc(Oc3ccc4ccccc4c3)c12 25.1 µM
C=CCSc1nnc2c(n1)OC(c1c(C)[nH]n(-c3ccccc3)c1=O)Nc1ccccc1-2 (stereo not given) 0.447 µM
O=S(=O)(O)c1cc(O)c2c(N=Cc3ccccc3O)cc(S(=O)(=O)O)cc2c1 3.16 µM
Cc1cc(C)c(C(N)=O)c(SCC(=O)c2ccc(Cl)cc2)n1 12.6 µM
COc1ccc2c(c1)-c1ccccc1S(=O)(=O)N2C 14.1 µM
Cc1ccc(C(=O)Nc2c(C#N)c(C)c(C)n2Cc2ccccc2)cc1 3.55 µM
COc1ccc2[nH]cc(CCNc3ncncc3-c3ccc(N(C)C)cc3)c2c1 0.501 µM
COC(=O)[C@@]1(Cc2ccc(F)cc2)[C@@H]2C(=CC(=O)[C@H]2CC(=O)C(=O)N2CCCC2)CN1C(=O)c1ccccc1 10 µM
COC(=O)c1ccc(NC(=O)Cn2nc(-c3ccncc3)nc2SCC(=O)Nc2nccs2)cc1 0.224 µM
CCN(C(=O)CSc1nc2cc(C(=O)OC)ccc2c(=O)n1Cc1ccco1)c1cccc(C)c1 0.2 µM

AC50, inactive:
CCOc1ccc(N2C(=O)CN=C2Nc2ccccc2Cl)cc1
N[C@H](CCC(=O)NCC(=O)O)C(=O)O
